hcDAF-12 act – H. contortus DAF-12 activation, primary screen. HEK293 hcDAF-12 lit1-tk-luc reporter, luminescence; 0% DMSO, 100% Δ7-dafachronic acid. AID 652067. activation, % at 6.8 µM. 370,000 compounds, 1.4% hits;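 active means activation above the mean of all tested compounds plus 3 SD, cut at about 5.5% in these data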;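 further: 100% = response to 3 µM Δ7-dafachronic acid high control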
DAX1 inh-1 – NR0B1 (DAX1) inhibition | 340,000 compounds, 0.99% hits | HEK293 Gal4-DAX1 luciferase reporter, luminescence | P51843 | inhibition, % at 6.75 µM;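 active means inhibition above the mean over all tested compounds plus 3 SD, cut at about 4.2% in these data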;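 further: 0% = DAX1-transfected cells with DMSO and 100% = empty-vector control cells with DMSO; inhibition shows as a rise in luminescence from relieved DAX1 repression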
Target sequence (P51843 207-470 limits assumed): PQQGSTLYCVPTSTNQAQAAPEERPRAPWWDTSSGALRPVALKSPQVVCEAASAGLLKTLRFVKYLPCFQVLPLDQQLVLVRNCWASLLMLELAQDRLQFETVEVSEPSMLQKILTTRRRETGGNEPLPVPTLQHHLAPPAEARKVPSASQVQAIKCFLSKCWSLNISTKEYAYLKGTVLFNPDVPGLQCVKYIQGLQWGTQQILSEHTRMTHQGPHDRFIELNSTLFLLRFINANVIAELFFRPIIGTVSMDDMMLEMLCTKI
GAA850 FXN act – activators of GAA850 frataxin (FXN) promoter; HEK293 lucGAA850 FXN promoter luciferase reporter, 24 h; percent of 10 µM SAHA response; activation, % at 6 µM; 360,000 compounds, 0.56% hits;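 active means activation above the average of all compounds screened plus 3 SD, cutoff fixed separately per campaign, cut at about 7.5% in these data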;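 further: 0% = DMSO wells and 100% = 10 µM SAHA wells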
DAX1 inh-2 – inhibitors of DAX1 repression of SF-1 activated StAR promoter | HEK293T StAR-luciferase reporter, SF-1/DAX-1 repression relief | inhibition, % at 6.8 µM | 370,000 compounds, 1.1% hits | AID 652010;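 active means inhibition above the mean over all tested compounds plus 3 SD, cut at about 3.6% in these data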;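 further: 0% = DAX-1 cells with DMSO and 100% = cells lacking DAX-1 with DMSO; higher inhibition means more luminescence from relief of DAX-1 repression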
hgDAF-12 ag – agonists of H. glycines DAF-12 nuclear receptor. HEK293 GAL4-hgDAF12 UAS-luciferase reporter, agonist luminescence; normalized to butyrate control. activation, % at 6.8 µM. 370,000 compounds, 1.8% hits. AID 687014;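 active means activation above a cutoff set at the mean of all screened compounds plus 3 SD, cut at about 10% in these data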;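 further: 0% = DMSO wells and 100% = sodium butyrate wells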
ssDAF-12 act – S. stercoralis DAF-12 activation, primary screen; HEK293 ssDAF-12/GRIP1 lit1-tk-luc reporter, luminescence; % of 3 µM dafachronic acid response; activation, % at 6.8 µM; 370,000 compounds, 1% hits;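 active means activation above the mean over all tested compounds plus 3 SD, cut at about 0.9% in these data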;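 further: 0% = DMSO-only wells and 100% = 3 µM delta7-dafachronic acid wells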
GAA30 FXN cntr – counter-screen for GAA850 frataxin promoter activators: GAA30 promoter activation; shares compounds with GAA850 FXN act; activation, % at 6 µM; 1,900 compounds, 66% hits; HEK293 lucGAA30 FXN promoter luciferase, 24 h; DMSO = 0%, 5 µM ipriflavone = 100%;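 active means mean activation above the mean of solvent-only control wells plus 3 SD, cut at about 22% in these data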;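 further: counterscreen of GAA850 promoter hits where activity marks nonselective or luminescence artifacts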
FXN GAA850 conf – confirmation of GAA850 frataxin (FXN) promoter activators; shares compounds with GAA850 FXN act; 1,900 compounds, 86% hits; activation, % at 6 µM; HEK293 lucGAA850 FXN promoter luciferase reporter, 24 h; 100% = activation by SAHA; AID 588351;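 active means mean activation above a set limit taken from the primary screen, cut at about 8% in these data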;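 further: 0% = DMSO wells and 100% = 10 µM SAHA wells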
An asterisk follows results filed as active; / = no result shown. The list is not random: actives were taken first. Their share in the collection is about 4.5%.

SMILES	hcDAF-12 act	DAX1 inh-1	GAA850 FXN act	DAX1 inh-2	hgDAF-12 ag	ssDAF-12 act	GAA30 FXN cntr	FXN GAA850 conf
N#Cc1nc(-c2ccccc2Cl)oc1N1CCCCC1	-1.0	0.1	8.7*	0.2	1.0	-0.9	56.2*	26.1*
O=[N+]([O-])c1nn(-c2ccc3c(c2)OCCO3)n(O)c1=NCc1ccc(F)cc1Cl	4.7	1.6	9.8*	1.1	5.5	-0.2	91.2*	29.6*
c1nnc(NCNc2nncs2)s1	1.4	0.3	1.2	-0.8	-0.1	-1.2	/	/
CCCN1C(=O)S/C(=C\c2ccc(N3CCOCC3)o2)C1=O	-0.6	-0.2	9.8*	-0.6	-1.3	-0.7	94.5*	29.4*
C[C@@H]1OC(C2CCCCC2)N(C)[C@H]2C[C@H]3c4[nH]c5c(-c6ccc7c(c6)OCO7)cccc5c4CCN3C[C@@H]12 (stereo partly specified)	-1.1	/	/	1.3	2.9	-1.1	/	/
C[C@H](CO)N1C[C@H](C)[C@H](CN(C)C(=O)N[C@H](C)c2ccccc2)OCc2ccccc2-c2c(n(C)c3ccccc23)C1=O	-1.5	0.1	14.4*	-0.3	-2.9	-1.2	-6.5	3.6
CC(C)C[C@@H]1COc2cc(N3CCSCC3)ccc2S(=O)(=O)N1C	-0.8	/	/	-1.7	3.0	-1.4	/	/
Cc1ccc(C(=O)CSC2=C(C#N)C(c3ccco3)C3=C(CCCC3=O)N2)cc1 (stereo unspecified)	-1.1	-2.6	-5.3	-2.4	2.1	-1.4	/	/
Fc1cccc(/C=N/Nc2cc(N3CCOCC3)ncn2)c1	-0.1	3.9	9.3*	0.9	7.7	-1.0	127.4*	98.6*
CC(C)(C)CCN1CCC(CN2CCNC(=O)C2=O)CC1	1.3	-1.0	0.3	-0.6	0.8	-1.2	/	/
COc1ccc(NC(=O)CCC(=O)Nc2nnc(CC(C)C)s2)cc1Cl	0.6	0.5	0.5	-0.1	-0.6	-1.1	/	/
CC(C)(C)C(=O)Cn1ncc(Cl)c(Cl)c1=O	-1.5	0.7	9.0*	-0.5	4.5	-1.4	6.1	6.4
COc1ccc(C2=Nn3c(nnc3-c3cccnc3)SC2)cc1OC	-2.5	1.1	14.6*	-0.4	-0.4	-1.7	31.5*	19.9*
CCc1nc2ccc(C(=O)NCCN3CCNC3=O)cn2c1N(CC)Cc1cccc(Br)c1	-2.5	/	15.1*	0.0	-0.3	-1.6	15.1	7.2
Cc1ccc(OCc2ccc([N+](=O)[O-])cc2)c([N+](=O)[O-])n1	4.7	0.6	8.4*	1.8	8.8	-0.3	117.5*	34.2*
COc1cc(/C=C2\Oc3cc(O)ccc3C2=O)ccc1O	1.9	7.4*	8.3*	4.3*	9.4	-0.9	93.7*	37.9*
C[C@@H]1CCN(C2CC2)S(=O)(=O)c2c(cccc2N2CCC[C@@H]2C)O1	-0.8	/	/	-1.6	-0.8	-1.0	/	/
O=C1OCCN1C(=O)[C@H]1[C@H](c2ccc(F)cc2)C(c2ccc(F)cc2)=NN1c1ccccc1	-0.4	0.2	-0.1	-0.1	1.0	-1.3	/	/
CC1=CC(=O)N(c2cccc3c(N4C(=O)C=C(C)C4=O)cccc23)C1=O	1.1	0.9	9.2*	0.7	-0.9	0.0	14.8	25.8*
COc1ccc(Cl)cc1NC(=O)c1cc(-c2ccccc2)on1	5.1	2.7	0.4	-0.5	1.1	-0.9	/	/
COc1ccc(C(=O)NOCc2ccccc2)cc1	4.9	-1.7	-1.4	1.3	8.7	0.6	/	/
c1ccc(Cn2cnc3ccccc32)cc1	2.7	2.3	10.9*	2.0	12.9*	-0.6	119.8*	44.0*
C=CCSc1nc(N)c(C#N)c(-c2ccccc2)c1C#N	-1.9	0.7	10.7*	0.2	-6.2	-2.1	17.8	17.5*
